Results taken from PubChem BioAssay.
The source made the active and inactive calls. Unless noted, the rule behind the calls is not given here.

Columns and labels:
[1] = A549 cell viability effects, profiling panel, calcein-AM fluorescence, 48 h, basal (AID 1162); details: higher = more signal; note: test concentration not given here
[2] = adipocyte viability effects, profiling panel, cell-based, 3T3-L1 adipocytes, calcein-AM fluorescence, 48 h, basal (AID 1163); details: 3T3-L1 adipocytes viability, higher = more signal; note: test concentration not given here
[3] = HepG2 cell viability effects, profiling panel, calcein-AM fluorescence, 48 h, basal (AID 1164); details: higher = more signal; note: test concentration not given here
[4] = MM1S cell viability effects, profiling panel, calcein-AM fluorescence, 48 h, basal (AID 1165); details: higher = more signal;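 note: viability of MM1S multiple myeloma cells under basal unstimulated conditions; test concentration not given here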
[5] = basal RPMI8226 viability, no added stimulus, profiling panel, cell-based, calcein-AM fluorescence, 48 h, PK04 Diversity Set (AID 1166); details: RPMI8226 myeloma viability, higher = more signal;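 note: cells grown under basal conditions without added stimulus; test concentration not given here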
[6] = basal HepG2 mitochondrial membrane potential changes, profiling panel, cell-based, JC-1 fluorescence, 24 h, 100 nL compound (AID 1167); details: higher = more signal; note: test concentration not given here
[7] = basal 3T3-L1 adipocyte mitochondrial potential changes, profiling panel, cell-based, JC-1 fluorescence, 3T3-L1 adipocytes, 24 h, 100 nL compound (AID 1168); details: JC-1 mitochondrial fluorescence, higher = more signal, called active from +8 up or from −8 down; note: test concentration not given here
[8] = basal RPMI8226 mitochondrial membrane potential changes, profiling panel, cell-based, JC-1 fluorescence, 24 h, 100 nL compound (AID 1169); details: RPMI8226 myeloma, JC-1 mitochondrial potential fluorescence, higher = more signal; note: test concentration not given here
[9] = basal MM1S mitochondrial membrane potential changes, profiling panel, cell-based, JC-1 fluorescence, 24 h, 100 nL compound (AID 1170); details: higher = more signal; note: test concentration not given here
[10] = A549 lung cancer cell viability effects, profiling panel, resazurin fluorescence, 24 h, PK04 Diversity Set (AID 1171); details: higher = more signal, called active from +8 up or from −8 down; note: test concentration not given here
[11] = HepG2 liver cancer cell viability effects, profiling panel, resazurin fluorescence, 24 h, PK04 Diversity Set (AID 1172); details: higher = more signal; note: test concentration not given here
[12] = basal S. cerevisiae growth modulation, no modifier, primary screen, OD600, strain BY4716, 24 h, basal condition (AID 1173); details: OD600, 24 h, higher = more signal, called active from +8 up or from −8 down
[13] = MM1S myeloma cell viability, profiling panel, resazurin fluorescence, basal, 24 h, PK04 Diversity Set (AID 1174); details: higher = more signal, called active from +8 up or from −8 down;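 note: MM1S multiple myeloma cell line; test concentration not given here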
[14] = molecular target: Dihydroorotate dehydrogenase (quinone), mitochondrial (Plasmodium falciparum (isolate 3D7)) (UniProt Q08210); experiment: PfDHODH enzyme inhibitors, primary screen, biochemical, C-terminal His tag, absorbance 600 nm (AID 1175); details: DCIP absorbance 600 nm, higher = more signal, called active from +8 up or from −8 down;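 note: recombinant parasite enzyme with a five histidine tag at its C terminus; test concentration not given here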
[15] = P. aeruginosa biofilm formation inhibitors, primary screen, strain PAO1, LB-PBS medium, absorbance 600 nm (AID 1176); note: test concentration not given here; details: P. aeruginosa PAO1 growth/biofilm, A600, 12 h; higher = more signal
[16] = S. cerevisiae RM11-1a growth modifiers, primary screen, strain RM11-1a, OD600, basal, 24 h (AID 1177); details: OD600, 24 h, higher = more signal, called active from +8 up or from −8 down;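 note: cultures grown under basal conditions with no added stressor; test concentration not given here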
[17] = E. coli acrAB mutant growth effects, primary screen, E. coli filamentation inducers, strain DRC39, OD650, 24 h (AID 1178); details: higher = more signal, called active from +8 up or from −8 down;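 note: growth measured as culture turbidity by optical density at 650 nm; test concentration not given here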
[18] = E. coli acrAB mutant growth effects, primary screen, E. coli filamentation inducers, strain DRC39, OD650, 48 h (AID 1179);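 note: screen aims at cell division blockers that make cells filament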; details: E. coli DRC39 delta-acrAB growth, higher = more signal, called active from +8 up or from −8 down
[19] = RPMI8226 myeloma cell viability, profiling panel, resazurin fluorescence, basal, 24 h, PK04 Diversity Set (AID 1180); details: higher = more signal;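 note: RPMI8826 multiple myeloma cell line at 5000 cells per well; test concentration not given here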
[20] = molecular target: E3 ubiquitin-protein ligase XIAP (Homo sapiens) (UniProt P98170); experiment: XIAP binders, primary screen, biophysical, small-molecule microarray, fluorescence 635 nm (AID 1181); details: small-molecule microarray binding, higher = more signal;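 note: score merges 667 nm emission and signal to noise over triplicate slides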
Chain of E3 ubiquitin-protein ligase XIAP (Homo sapiens) (P98170 whole entry, looked up): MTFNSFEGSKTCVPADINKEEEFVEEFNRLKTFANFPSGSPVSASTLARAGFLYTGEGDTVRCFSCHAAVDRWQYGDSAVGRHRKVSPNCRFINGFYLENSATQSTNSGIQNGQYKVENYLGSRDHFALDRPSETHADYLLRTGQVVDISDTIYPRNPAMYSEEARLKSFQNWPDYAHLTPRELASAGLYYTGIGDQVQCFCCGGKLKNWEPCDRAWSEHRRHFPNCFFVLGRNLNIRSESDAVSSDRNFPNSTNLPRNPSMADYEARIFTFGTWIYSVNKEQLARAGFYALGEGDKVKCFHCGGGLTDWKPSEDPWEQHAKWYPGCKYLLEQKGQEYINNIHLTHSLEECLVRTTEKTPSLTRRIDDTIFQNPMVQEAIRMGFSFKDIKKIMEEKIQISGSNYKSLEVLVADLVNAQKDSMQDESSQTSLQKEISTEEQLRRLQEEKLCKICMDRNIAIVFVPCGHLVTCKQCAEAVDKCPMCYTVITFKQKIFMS

Chain of Dihydroorotate dehydrogenase (quinone), mitochondrial (Plasmodium falciparum (isolate 3D7)) (Q08210 whole entry, looked up): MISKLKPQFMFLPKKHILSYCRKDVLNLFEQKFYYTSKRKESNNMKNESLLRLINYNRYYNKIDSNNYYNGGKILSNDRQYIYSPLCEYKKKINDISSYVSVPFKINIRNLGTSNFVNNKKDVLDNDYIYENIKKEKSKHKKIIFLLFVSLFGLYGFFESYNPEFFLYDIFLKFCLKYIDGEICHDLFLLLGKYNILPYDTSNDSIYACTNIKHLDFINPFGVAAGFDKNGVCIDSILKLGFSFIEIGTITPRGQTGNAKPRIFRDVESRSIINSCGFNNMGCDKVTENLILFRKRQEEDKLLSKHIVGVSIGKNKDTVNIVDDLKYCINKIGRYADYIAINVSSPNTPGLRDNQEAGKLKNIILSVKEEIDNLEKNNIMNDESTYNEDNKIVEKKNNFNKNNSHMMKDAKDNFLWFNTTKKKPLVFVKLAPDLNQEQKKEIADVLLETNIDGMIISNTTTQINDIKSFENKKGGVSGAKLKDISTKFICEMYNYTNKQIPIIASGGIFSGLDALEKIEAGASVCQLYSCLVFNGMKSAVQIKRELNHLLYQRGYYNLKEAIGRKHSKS

Row | SMILES | z-score [1] | z-score [2] | z-score [3] | z-score [4] | z-score [5] | z-score [6] | z-score [7] | z-score [8] | z-score [9] | z-score [10] | z-score [11] | z-score [12] | z-score [13] | composite z-score [14] | z-score [15] | z-score [16] | z-score [17] | z-score [18] | z-score [19] | composite z-score [20]
1 | CO[C@@H]1C=CCC(=O)N[C@@H](C)C(=O)OC[C@@H](OC)[C@H](C)CCCC(=O)OC[C@H]1C | 0.942 | -0.226 | -0.0306 | 0.188 | -0.0539 | -0.0819 | 0.225 (inactive) | 0.236 | -0.392 | 0.471 (inactive) | 0.287 | -0.445 (inactive) | 0.719 (inactive) | -1.38 (inactive) | -0.479 (inactive) | -0.935 (inactive) | 0.853 (inactive) | 0.174 (inactive) | 1.58 | -0.269
2 | CCOC(=O)CCN1C(=O)[C@H]2[C@H]3[C@H](O)[C@H](O)CC(=NOCc4ccccc4)[C@H]3CC[C@H]2C1=O | 0.14 | -1.08 | -0.416 | 0.0807 | -0.273 | 0.239 | 0.392 (inactive) | -0.508 | -1.22 | -0.553 (inactive) | -0.436 | 0.556 (inactive) | -1.34 (inactive) | 0.461 (inactive) | 0.365 (inactive) | 0.632 (inactive) | 0.955 (inactive) | 1.08 (inactive) | -0.775 | 0.012
3 | CCOC(=O)NN=C1C[C@@H](O)[C@@H](O)[C@@H]2[C@@H]3C(=O)N([C@@H](C)c4ccccc4)C(=O)[C@@H]3CC[C@H]12 | -0.0339 | -0.584 | -0.102 | 0.136 | -0.177 | -0.39 | 0.29 (inactive) | 0.104 | -0.476 | -0.193 (inactive) | 0.384 | 0.448 (inactive) | -0.495 (inactive) | -0.309 (inactive) | 0.0942 (inactive) | -0.362 (inactive) | -0.212 (inactive) | -0.102 (inactive) | 0.331 | -0.0076
4 | CC(C)=CCCC(C)=CCON=C1C[C@@H](O)[C@@H](O)[C@@H]2[C@@H]3C(=O)N(C[C@@H]4CCCO4)C(=O)[C@@H]3CC[C@H]12 | -0.0285 | -0.789 | -0.758 | 0.253 | -0.674 | -0.915 | -0.528 (inactive) | 0.569 | -0.789 | 0.691 (inactive) | 0.164 | -1.72 (inactive) | -0.58 (inactive) | 0.0911 (inactive) | 0.295 (inactive) | 1.8 (inactive) | -0.169 (inactive) | -0.543 (inactive) | -0.251 | -0.217
